Consider 39 sequences from the OligoGym collection.
Further: reference of the scale not given here.

For the first experiment, the target named is DMXL1. The experiment can be described thus: pooled miR-30 sensor sort-seq; sequence = guide strand. The settings on record: shRNA.
With TTTCTAAATAGTATCTACTTAA, the sensor-assay potency score (higher = more potent) is -0.599.

For TTCTACATTATACCAAACCTTC, the sensor-assay potency score (higher = more potent) was -0.955.

Take AAATAGTACATAATTGTCCCAT: the sensor-assay potency score (higher = more potent) was 0.365.

Turning to TAAGTTAAAAGCATTGTGCATT, the sensor-assay potency score (higher = more potent) was -0.306.

As to TTCATTTTCATTTAGACTCAGA, the sensor-assay potency score (higher = more potent) is -0.406.

For the sequence TTTTCTATAATTCTGAATCAGA, the sensor-assay potency score (higher = more potent) is -0.788.

For TTTCTGAACTTCCATCTGGAGA, the sensor-assay potency score (higher = more potent) was -0.95.

On to TTCTTGAACATCATGACTGGAA, for which the sensor-assay potency score (higher = more potent) was -0.0948.

Regarding TTACACATTCTACTTTAGGCAA, the sensor-assay potency score (higher = more potent) is -0.183.

In the case of TAACATTTCCATAAGACGCTGC, the sensor-assay potency score (higher = more potent) came to 0.508.

For the sequence TTCTATATCATCATCTACCCAA, the sensor-assay potency score (higher = more potent) was -0.207.

As to TTGAACTCGTTCTTTACTGGAA, the sensor-assay potency score (higher = more potent) is -0.246.

TTTCATTAAATGAACTTGGGAA: the sensor-assay potency score (higher = more potent) is 0.382.

As to TTCGCTAATATATACAACTAAG, the sensor-assay potency score (higher = more potent) was -0.796.

TTTAACACTATGACATACTGAT returned a sensor-assay potency score (higher = more potent) of 0.376.

In the next experiment the target is DNAJA2. The experiment is described as above. The settings on record: shRNA.
The sequence TTTCTTTAAATTTGTCTCCTGC displayed a sensor-assay potency score (higher = more potent) of 0.759.

In the case of TTTCATGCCTTTGTCTACGTGG, the sensor-assay potency score (higher = more potent) is -0.148.

TACCTCATGTTCTTTCTCCTGT had a sensor-assay potency score (higher = more potent) of 0.929.

In the case of TAGTTCAGAAAGCTTGTCTGGG, the sensor-assay potency score (higher = more potent) is 0.299.

As for TATTCCTTGGCTAACTTTCTGT, the sensor-assay potency score (higher = more potent) was -0.171.

TCGAGTGCTATCAAATTCCTGA yielded a sensor-assay potency score (higher = more potent) of 0.237.

TAGAGCTTCAACAAGTCCTATT: the sensor-assay potency score (higher = more potent) is -0.658.

TTCAAGAATCTTGACTTCTTTA: the sensor-assay potency score (higher = more potent) was -0.418.

Turning to TATTTCACCACAATCTGACGTC, the sensor-assay potency score (higher = more potent) was determined as 0.583.

For the sequence TTCTTCAGCTCGTTCTCGCTGG, the sensor-assay potency score (higher = more potent) was -0.323.

As to TTGATAGTACTTCATATGCAAA, the sensor-assay potency score (higher = more potent) is -1.43.

Turning to AATTATGTTAGGAACTTCCGGT, the sensor-assay potency score (higher = more potent) was -0.0625.

The target of another experiment is DNAJB11. The description is as above. The settings on record: shRNA.
In turn, TTCACCATAAGTATCGTACTGT gave a sensor-assay potency score (higher = more potent) of 0.409.

On to TCTATTTCTACTTCCAGCGTTC, for which the sensor-assay potency score (higher = more potent) is -0.287.

With TATACCTTCTGCACTGACCCTT, the sensor-assay potency score (higher = more potent) stood at 0.681.

On to TTCGGAACCGTAAATCTCCAGG, for which the sensor-assay potency score (higher = more potent) was -0.565.

For the sequence TTTGTGTACAAATCATCTCCTC, the sensor-assay potency score (higher = more potent) was -0.115.

Take TCTTCCATAGCTTCGCTCCTGG: the sensor-assay potency score (higher = more potent) was -0.0366.

TTCTTCACCATAAGTATCGTAC: the sensor-assay potency score (higher = more potent) is -0.183.

On to TTGTGTACAAATCATCTCCTCT, for which the sensor-assay potency score (higher = more potent) was -0.302.

TCTTATAGAAATCTCGTCCGGC yielded a sensor-assay potency score (higher = more potent) of 0.334.

For TTCGTCGCAGACCACCTCCTGG, the sensor-assay potency score (higher = more potent) is -1.23.

As to TTTGTTTCTAACTACTTCCACA, the sensor-assay potency score (higher = more potent) was -0.721.

In the case of TATTTCTGTCTTGCTGACGAGG, the sensor-assay potency score (higher = more potent) is -1.05.
